The campaign covered roughly 97,000 compounds. About 210 (0.22%) were called active. No stated cut-off is given here; in the data, active means inhibition above about 45%; inactive means the rest. This excerpt belongs to a sample that is enriched for actives.

Chain of Sphingosine 1-phosphate receptor 2 (Homo sapiens) (O95136 whole entry, looked up): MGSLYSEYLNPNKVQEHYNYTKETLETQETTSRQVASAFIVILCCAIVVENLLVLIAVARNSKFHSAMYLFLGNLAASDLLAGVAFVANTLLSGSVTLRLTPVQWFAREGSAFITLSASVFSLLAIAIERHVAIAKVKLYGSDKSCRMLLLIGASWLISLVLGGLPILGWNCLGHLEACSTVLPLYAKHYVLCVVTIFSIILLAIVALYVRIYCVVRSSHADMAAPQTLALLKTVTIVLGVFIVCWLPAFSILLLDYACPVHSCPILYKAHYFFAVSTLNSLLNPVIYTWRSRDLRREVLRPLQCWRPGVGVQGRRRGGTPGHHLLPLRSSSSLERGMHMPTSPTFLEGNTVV

The assay concerns the target Sphingosine 1-phosphate receptor 2 (Homo sapiens) (UniProt O95136). Briefly: blockers of S1P2 receptor signalling – cell-based, primary screen (AID 736).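 Further: CRE beta-lactamase reporter cells expressing human S1P2 stimulated with S1P; 0% = agonist at EC80 alone and 100% = agonist plus reference antagonist.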 Conditions: cell-based S1P2 antagonist assay, at 5 µM, hits give high values.
In the case of `O=C1COc2ccc(NC(=O)N3CCN(c4ccc(F)cc4)CC3)cc2N1`, the inhibition was 9.28% (inactive).
In the case of `O=C(CSc1nnnn1-c1ccccc1)NCc1ccco1` it was -4.03% (inactive).
In the case of `Fc1ccc2[nH]c3c(N4CCN(Cc5ccc6c(c5)OCO6)CC4)ncnc3c2c1`, the inhibition was 80.7% (active).
In the case of `O=C(/C=C/c1cc2c(cc1Br)OCO2)NCc1ccc(Cl)cc1` it was 12.8% (inactive); in that of `O=C(CCNS(=O)(=O)c1ccccc1C(F)(F)F)NCc1ccc2c(c1)OCO2`, -42.1% (inactive); in that of `COc1ccc(Cc2nnc(SC)[nH]c2=O)cc1`, -19.6% (inactive).
In the case of `Cc1cc(O)cc(O)c1C(=O)Cc1cnn(-c2ccccc2)c1` it was -8.95% (inactive); in that of `Cc1nnc(SCc2nc3ccccc3nc2C)s1`, -20.9% (inactive).
Consider `CCOC(=O)c1sc(NC(=O)CSc2nc(C)cc(C(F)(F)F)n2)c(C#N)c1C`, for which the inhibition is -9.87% (inactive).
Regarding `COC(=O)c1cccc(-n2[nH]nnc2=S)c1`, the inhibition is 15.5% (inactive).
To `COc1ccc(-n2c(C)csc2=S)cc1` belongs -2.06% (inactive); to `Cc1c(C=O)c2ccccn2c1C(=O)c1ccncc1`, -13% (inactive); to `COc1cccc(NC(=O)Cc2ccc(C)cc2)c1`, -17% (inactive).
Regarding `O=C1c2ccccc2NC(c2ccc(-c3cccc(Cl)c3)o2)N1O` (stereo not given), the inhibition is 9.34% (inactive).
In the case of `Cc1cc2cc3c(N)[nH]nc3nc2cc1C` it was 6.72% (inactive).
For `O=C(COc1ccc(Cl)cc1)NCCSc1ccccc1`, the inhibition is -5.9% (inactive).
In the case of `O=C(Nc1cccc(-c2nc3ncccc3o2)c1)c1ccco1` it was -19.4% (inactive).
To `O=C(/C=C/Sc1ncn[nH]1)c1ccc(Cl)cc1` belongs 59.7% (active).
To `CC(C)CC[n+]1ccn(C2=C([O-])c3ccccc3C(=O)/C2=N\S(=O)(=O)c2ccccc2)c1` belongs 18.2% (inactive).
Consider `CCN(CC)CCn1c2ccc(Cl)cc2c2nc(C)sc21`, for which the inhibition was -30.3% (inactive).
Consider `COCCn1c(C)cc(C2=NNC(=Nc3ccc(F)cc3)SC2)c1C`, for which the inhibition is 8.96% (inactive).
In the case of `CC(C)C(NC(=O)c1ccc(Cl)cc1)C(=O)O` (stereo not given) it was 18.8% (inactive).
For the molecule `CC(C)N(c1ccccc1)c1ncnc(NCCC(=O)O)c1[N+](=O)[O-]`, the inhibition is 15.5% (inactive).
Turning to `CCCCc1nnc(NC(=O)CS(=O)(=O)Cc2ccccc2)s1`, the inhibition was 11.7% (inactive).
To `Cc1cc(=O)[nH]c(SCc2cccc(F)c2)n1` belongs -28.1% (inactive); to `Cc1ccc(O/C=C2\OC(=O)c3ccccc32)cc1`, -18.2% (inactive).
To `Cc1ccc(CN(C(=O)c2sc3ccccc3c2Cl)C2CCS(=O)(=O)C2)cc1` (stereo not given) belongs 15.7% (inactive); to `O=C(CSCc1c(Cl)cccc1Cl)NN1C(=O)c2ccccc2C1=O`, 7.21% (inactive); to `O=C(NCC1CCCO1)c1ccc2ccccc2n1` (stereo not given), -13.9% (inactive).
In the case of `FC(F)(F)c1nnc2ccc(N3CCN(c4ccccc4)CC3)nn12` it was 0.81% (inactive).
Regarding `CCN1CCN(CCCCOc2ccccc2F)CC1`, the inhibition is -15.3% (inactive).
In the case of `O=C1c2ccccc2C(=O)N1CCC(c1ccccc1)c1ccco1` (stereo not given) it was 11.1% (inactive); in that of `CC(=O)Oc1ccc(C(C)=O)c2c1OCCO2`, -13% (inactive); in that of `CC(N=Cc1nc(-c2ccccc2)oc1O)c1ccccc1` (stereo not given), -15.5% (inactive).
`C=CCO/N=C(\C)c1c(O)c(C)c(-c2ccccc2)n(-c2ccccc2)c1=O`: the inhibition is 1.26% (inactive).
To `Cc1cc(C)c([N+](=O)[O-])cc1-c1ccc(/C=N/NC(=O)c2nonc2N)o1` belongs -20.8% (inactive).
Regarding `Cc1cc([N+](=O)[O-])c(N2CCC[C@@H]2C(=O)O)c([N+](=O)[O-])c1`, the inhibition was 16.9% (inactive).
With `Clc1ccc(CSc2nnc(/C=C/c3ccccc3)o2)c(Cl)c1`, the inhibition is -0.17% (inactive).
To `CC(=O)N1CCCc2cc(S(=O)(=O)CCC(=O)N3CCN(c4ccccc4)CC3)ccc21` belongs 0.06% (inactive); to `CCCCCCCC(=O)NC(Nc1ccccc1OC)C(Cl)(Cl)Cl` (stereo not given), -5.42% (inactive); to `CCOc1ccc(-n2c(N)c(C(=O)NCC3CCCO3)sc2=S)cc1` (stereo not given), 1.44% (inactive).
In the case of `O=C(Nc1cccc2ccccc12)c1onc2c1CCCC2` it was -13% (inactive); in that of `COc1ccc2[nH]c(=O)c(CNc3ccc(C)c(C)c3)cc2c1`, 17.9% (inactive).
Regarding `Cc1ccc(N2CCN(/N=C/c3cccs3)CC2)cc1`, the inhibition is 22.6% (inactive).
Regarding `CCOc1cc(-c2cc(-c3ccc(OC)cc3)nc(N)c2C#N)ccc1O`, the inhibition was -25.8% (inactive).
To `CCN(c1ccccc1)S(=O)(=O)c1ccc(C(=O)Nc2nccs2)cc1` belongs -3.2% (inactive); to `Cc1nnsc1S(=O)(=O)Cc1ccccc1Cl`, 6.79% (inactive); to `CC1(C)C2CCC13CS(=O)(=O)NC3C2` (stereo not given), 2.66% (inactive).
In the case of `COc1ccc(-c2noc(CSc3ccc(C)cc3)n2)cc1` it was 8.11% (inactive); in that of `Cc1ccc(S(=O)(=O)c2ccc(Oc3ccccc3)cc2)cc1`, -7.17% (inactive).
For the molecule `N=c1oc2ccccc2cc1C(=O)N/N=C/c1ccccc1`, the inhibition is 10.7% (inactive).
To `COc1ccc(C(=O)Oc2cc(/C=N/NS(=O)(=O)c3ccc(C)cc3)ccc2OC)cc1` belongs 1.84% (inactive).
In the case of `O=C(NCCCN1CCCCC1)c1ccc2c(c1)NC(=O)C(N1CCOCC1)S2` (stereo not given) it was 14.6% (inactive).
`CC(C)CC(=O)N1CCC(O)(CS(=O)(=O)Cc2ccccc2)CC1`: the inhibition is 5.12% (inactive).
In the case of `C=CCN(C(=O)Nc1ccc2oc(C)nc2c1)c1ccccc1` it was 3.19% (inactive); in that of `CCN1CCCC1CNc1ncnc2c1[nH]c1ccc(F)cc12` (stereo not given), -0.72% (inactive); in that of `CC(NC(=O)C1CCC(CNc2c(N3CCOCC3)c(=O)c2=O)CC1)c1ccccc1` (stereo not given), 4.51% (inactive).
For `COc1ccc(N(CC(=O)N/N=C/c2cccc3c2OCCO3)S(=O)(=O)c2ccc(NC(C)=O)cc2)cc1`, the inhibition was 10.2% (inactive).
To `Cc1ccc(-c2ccnc3nc(Sc4ncc(C(F)(F)F)cc4Cl)nn23)cc1` belongs -3.44% (inactive); to `Cc1cc(C)cc(OCC(=O)NNC(=O)c2cc3ccccc3oc2=O)c1`, -16.6% (inactive).
In the case of `Cc1nc2ccccc2cc1O` it was -18.9% (inactive); in that of `Cc1cc(-c2ccc(/C=N/n3cnnc3)o2)c([N+](=O)[O-])cc1C`, 1.7% (inactive).
In the case of `CCOc1ccc(C(O)Cc2nc3ccccc3n2C)cc1` (stereo not given) it was -0.2% (inactive); in that of `Cc1cccc(C)c1OC(=O)CSc1nnc(-c2ccccc2)o1`, -20% (inactive).
In the case of `CCc1nnc(NC(=O)CSc2nc3ccccc3c(=O)n2CCCOC)s1`, the inhibition was 2.95% (inactive).
To `CCN(CC)S(=O)(=O)c1cc([N+](=O)[O-])ccc1NNC(=O)Nc1ccccc1` belongs -2.47% (inactive); to `CCN(CC)C(=O)CSc1nc2ccccc2o1`, 3.55% (inactive).
To `O=C(Nc1nccs1)c1cc(S(=O)(=O)N2CCOCC2)c(Cl)cc1Cl` belongs 0.95% (inactive); to `Cn1nc(C(F)(F)F)c2cc(NC(=O)OCC(C)(C)C)sc21`, -6.24% (inactive); to `O=C(NCCN1CCN(Cc2ccccc2)CC1)c1cc2c(=O)[nH]c3ccccc3c2s1`, -27.2% (inactive).
In the case of `COc1ccc(C2C(C(C)=O)=C(O)C(=O)N2Cc2cccnc2)cc1` (stereo not given) it was 5.26% (inactive).
Regarding `CCN(CC)S(=O)(=O)c1ccc(N2CCOCC2)c(C(=O)O)c1`, the inhibition was 0.01% (inactive).
For `COc1cc(/C=C(/NC(=O)c2ccccc2)C(=O)Nc2cccc(O)c2)c([N+](=O)[O-])cc1OC`, the inhibition was -3.81% (inactive).
In the case of `O=C(Nc1ccc2oc(-c3ccc4ccccc4c3)nc2c1)c1cccs1` it was 7.93% (inactive); in that of `CCCCNC(=O)C1CCCNC1=O` (stereo not given), 0.22% (inactive).
Take `O=C(O)C1CCN(C(=O)OCc2ccccc2)CC1`: the inhibition is 9.58% (inactive).
In the case of `COc1ccc(C(=O)Nc2nc(-c3ccc(S(=O)(=O)N4CCOCC4)cc3)cs2)cc1` it was 19.7% (inactive); in that of `O=C(NC(Nc1nc2ccc([N+](=O)[O-])cc2s1)(C(F)(F)F)C(F)(F)F)c1ccccc1`, 97.3% (active).
Regarding `O=[N+]([O-])c1ccccc1/C=N/n1c(COc2ccccc2)n[nH]c1=S`, the inhibition was 18.3% (inactive).
To `O=C(Nc1ccc(Cl)cc1)c1ccsn1` belongs 11.1% (inactive); to `CN(C)c1ccc(NC(=S)N(CCc2ccccc2)C2CC(=O)N(c3c(Cl)cccc3Cl)C2=O)cc1` (stereo not given), 14.5% (inactive).
As to `O=C(Nc1cccc2ncccc12)c1ccc(-c2ccc(Cl)cc2Cl)o1`, the inhibition was 20.4% (inactive).
In the case of `Cc1ccc(N(Cc2ccc(C(=O)Nc3ccccc3C(=O)NCc3ccco3)cc2)S(C)(=O)=O)cc1C` it was 29.7% (inactive); in that of `Cc1[nH]n(-c2ccc(Cl)cc2)c(=O)c1/C=N/n1c(C)nc2ccccc2c1=O`, 2.28% (inactive).
In the case of `CCOC(=O)c1c(NC(=O)c2ccc(N3CCOCC3)c([N+](=O)[O-])c2)sc(C)c1C` it was -6.51% (inactive); in that of `CCOc1cccc(C(=O)Nc2nnc(-c3cccs3)s2)c1`, -13.1% (inactive).
Take `CC(C)NC(=O)NC(=O)COC(=O)c1ccc(NC(=O)CC#N)cc1`: the inhibition is -12.5% (inactive).
Regarding `CC(=O)Nc1cc(C(=O)O)ccc1S(=O)(=O)c1ccc(Cl)cc1`, the inhibition was 3.81% (inactive).
On to `CNC(=O)/C(=C\C=C\c1ccccc1)NC(=O)c1ccc([N+](=O)[O-])cc1`, for which the inhibition was 10.7% (inactive).
To `O=C(NNC(=O)c1cccnc1)Nc1ccccc1` belongs 8.67% (inactive); to `Cc1nn(C(C)CC(=O)O)c(C)c1C` (stereo not given), -0.29% (inactive).
Take `CCN(CC)C(=O)CSc1nnc(CNc2ccc(F)cc2)n1Cc1ccco1`: the inhibition is -21.8% (inactive).
In the case of `Cc1cc(N2CCN(Cc3ccc4c(c3)OCO4)CC2)n2ncnc2n1` it was 13.4% (inactive); in that of `O=C(CCS(=O)(=O)c1cccc2nsnc12)N1CCN(c2ccccc2F)CC1`, 11.1% (inactive); in that of `COc1ccc(OC)c(NC(=O)c2cnn(-c3ccccc3Cl)c2NC(=O)c2ccco2)c1`, -6.97% (inactive).
To `Cc1nn(C)cc1/C=N/NC(=O)c1sc2ccccc2c1Cl` belongs -19.2% (inactive); to `CCOC(=O)c1cc(C#N)c(N2CCCCC2)nc1-c1ccccc1`, 1.48% (inactive); to `O=c1c2ccccc2c(-c2ccc(F)cc2)nn1-c1ccc(C(F)(F)F)cc1`, 8.3% (inactive).
In the case of `O=C1Cc2ccccc2Sc2ccc(Cl)cc21` it was 1.39% (inactive); in that of `O=C(Nc1ccccc1)c1nnsc1S(=O)(=O)c1ccc(Cl)cc1`, 61.4% (active).

A word on the inhibition: it is the drop in the measured response relative to a control, in per cent.

Values taken from PubChem BioAssay AID736 (The Scripps Research Institute Molecular Screening Center, 2007).
